# High-throughput results as filed in PubChem.
# MARV entry inh = blocks Marburg virus binding to or entry into cells | Potency, µM (series often up to 37.8 µM), for the others: at the top dose activity change, negative = inhibition, actives largely listed as inhibitors | hit rate 1.8% among 300,000 | Marburg virus pseudotyped entry inhibition, cell reporter; calls by dose curve; tested in HEK293 cells
# Vaccinia mCherry = inhibitors of vaccinia virus infection (mCherry reporter signal) | AID 720579 | Potency, µM (titrated, usually from 36.5 µM), for inactives: at the highest dose activity change, negative = inhibition, actives largely listed as inhibitors | Vaccinia virus mCherry reporter infection, fluorescence | hit rate 0.63% among 310,000; calls by dose curve; tested in A549 cells; note: nearly all actives have a fitted effect of over 35% in size
# LASV entry inh = Lassa virus entry inhibition; Lassa virus pseudotype entry inhibition, cell reporter; Potency, µM (series often up to 37.9 µM), for the others: top-dose activity change, negative = inhibition, actives largely listed as inhibitors; hit rate 1.2% among 300,000; AID 540256; calls by dose curve; tested in HEK293 cells; note: nearly all actives have a fitted effect of over 50% in size
# VACV Venus inh = vaccinia inhibition (Venus reporter) | Vaccinia virus Venus reporter expression, fluorescence | Potency, µM (titrated, usually from 36.5 µM), inactives show at the top dose activity change, negative = inhibition, hits mostly inhibitors | AID 720580 | hit rate 0.46% among 330,000; calls by dose curve; tested in A549 cells; note: nearly all actives have a fitted effect of over 30% in size
# * marks the source's active call; other numbers are inactive results; i = inactive; ? = inconclusive; . = not tested or not shown; ! = not confirmed by another sample; [ ] = remark or other dose. Sampled rows, rich in hits. Any-hit rate of the full collection: about 2.5%. % is set by controls: 0 for no effect and ±100 for the full control effect; potency is the fitted concentration of half-maximal effect.
SMILES,MARV entry inh,Vaccinia mCherry,LASV entry inh,VACV Venus inh
Cc1cccc(N2CCc3c2nc2ccc(Br)cc2c3N)c1,?,11.2µM*,9.6%,?
CCC(=O)Nc1ccc(-c2nnc(SCC(=O)NC[C@H]3CCCO3)n2C)cc1,-6.6%,.,.,.
O=C(NCc1nnc(SCc2ccc(C(F)(F)F)cc2)n1-c1ccccc1)C12CC3CC(CC(C3)C1)C2,11.2µM*,-15.1%,?,-19.1%
COc1cc(OC)c(OC)cc1CN1CCN(Cc2cccn2C)CC1,20.6µM*,-17.5%,-0.5%,-12.5%
COc1ccc(N(Cc2ccccc2)S(=O)(=O)c2cccc(C(=O)NCC3CCCO3)c2)cc1 (stereo not drawn),-27.0%[46.1 µM],-13.5%,3.16µM*,-22.2%
Cc1ccc(S(=O)(=O)N2CCC(=O)N(C(COCc3ccc(C(F)(F)F)cc3)C(C)C)CC2)cc1 (stereo not drawn),?,i,13µM*,?
CCOc1ccc(Nc2c3ccccc3nc3ccccc23)cc1,.,5.62µM*,.,?
COC(=O)N1C2CC(=O)O[C@H]3c4cc5c(cc4[C@]1(C)[C@@]3(Br)c1ccccc12)OCO5,7.6%[14.2 µM],.,.,.
Cc1cc(C(=O)NCC2CCC3(CCN(Cc4ccc(F)cc4)CC3)O2)n(C)n1 (stereo not drawn),.,-5.6%,.,-2.8%
Cc1ccc(CS/C(Nc2ccccc2C)=C(\C#N)C(=O)NCc2ccco2)c(C)c1,?,.,3.66µM*,.
O=c1[nH]c(=O)n([C@H]2C[C@H](O)[C@@H](CO)O2)cc1F,?,?,0.291µM*,?
C=Cc1ccc(Cn2c(C(=O)O)c(CNCc3ccccc3)c3ccc(C)cc32)cc1,.,?,?,12.6µM*
CCOC(=O)c1ccc(N2Cc3ccccc3C2=NC(=O)c2cccs2)cc1,?,-24.2%,10µM*,-26.3%
Cc1cc(C)cc(C(=O)NCCn2cc(C(=O)N3CCSCC3)nn2)c1,.,-17.0%,.,-18.5%
O=C(Nc1ccc2oc(-c3ccncc3)nc2c1)c1cccs1,?,-5.6%,-5.0%,-3.5%
CC(C)=CNNC(=O)c1ccc(O)cc1,.,-2.7%,.,-14.2%
COc1cc(SC)ccc1C(=O)Nc1ccc2c(c1)OCCO2,?,-25.7%,11.6µM*,-14.2%
CCN(Cc1ccccc1)c1ccc(/C=C(\C#N)c2ccccn2)cc1,-18.2%,-13.3%,17.7%,-13.9%
CCCCNCC(=O)Nc1ccc(NC(=O)CNCCCC)cc1,10µM*,i,-17.1%,-11.6%
CCSC1=N/C(=C\c2ccccc2)C(=O)N1c1ccc(OC)cc1,-2.1%,-15.6%,-10.7%,-11.9%
CCC(=O)NC(c1ccc(C)cc1)c1ccc2cccnc2c1O (stereo not drawn),3.16µM*,?,11.2µM*,?
O=C(N/N=C/c1ccc(OC(=O)c2ccc(Br)cc2)cc1)c1ccncc1,20.5%[46.1 µM],i,-9.9%,-17.0%
COc1ccc(C(C[N+](=O)[O-])c2c(-c3ccccc3)cc3ccccn23)cc1OC (stereo not drawn),?,-18.5%,-5.5%,-5.6%
CSCC[C@H](NC(=O)OC(C)(C)C)C(=O)N/N=C/c1ccc2nccnc2c1,3.16µM*,-22.7%,-12.4%,-19.6%
COc1cc2c(cc1OC)[C@@H]1C(=O)c3ccc4c(c3O[C@@H]1CO2)C[C@H](C(C)C)O4,7.08µM*,-18.1%,?,-25.4%
SMILES,MARV entry inh,Vaccinia mCherry,LASV entry inh,VACV Venus inh
CN(C)c1ccc(/C=C2\C=Nc3ccccc32)cc1,.,-27.2%,.,17.7%
O=c1c2ccccc2nc(/C=C/c2ccc([N+](=O)[O-])cc2)n1CCCO,?,-26.3%,?,?
C/C=C/C(=O)OCC(=O)Nc1cc(OC)c([N+](=O)[O-])cc1C,4.2%[46.1 µM],5.62µM*,6.0%,7.94µM*
C#CCOCCOCCOCCNc1nc(N2CCN(C(=O)CCCCCCCCCCNC(=O)[C@@H](CCSC)n3cc(CCO)nn3)CC2)nc(N2CCN(C(=O)CCCCCCCCCCNC(=O)[C@@H]([C@H](C)O)n3cc(C)nn3)CC2)n1,.,-0.6%,.,?
CC(Cc1ccccc1)NC(=O)CC(c1ccccc1)c1ccccc1O (stereo not drawn),?,-23.8%,5.62µM*,-16.9%
Cn1c(=N)n(CC(=O)c2ccc(F)cc2)c2ccccc21,?,-18.2%,?,-12.6%
COc1ccc(Nc2nc(N)nc(CSC(=S)N3CCCCC3)n2)cc1,.,-17.2%,.,-26.2%
CCCC1(C)C(C#N)(C#N)C1(C#N)C#N,16.4µM*,.,4.11µM*,.
CC(C)c1ccc(NC(=O)Nc2nc(C(N)c3ccccc3)cs2)cc1 (stereo not drawn),.,-27.0%,.,?
CCCOc1ccc(C(=O)NNC(=S)NC(=O)c2ccco2)cc1,?,11.2µM*,?,?
Cc1ccccc1NC(=O)c1nc(S(=O)(=O)Cc2ccccc2F)ncc1Cl,.,-18.3%,.,-21.4%
COc1cccc(-c2cc(=O)c3cc(NC(=O)c4ccccc4)ccc3[nH]2)c1,-33.3%,-13.2%,?,?
CN(C)S(=O)(=O)N1CCC(c2ccc(F)cc2)C(COc2ccc3c(c2)OCO3)C1 (stereo not drawn),2.82µM*,-5.4%,?,-14.9%
Cn1c(=O)c2c(nc(Br)n2CC(=O)C23CC4CC(CC(C4)C2)C3)n(C)c1=O,18.3µM*,.,?,.
Cc1ccc(N2C(=O)/C(=C\c3ccc(C(C)C)cc3)N=C2SC2CCOC2=O)cc1 (stereo not drawn),6.31µM*,-21.0%,5.01µM*,-1.6%
COc1ccc(-n2c(-c3ccc(Br)cc3)c[n+]3c2CCc2ccccc2-3)cc1,11.6µM*,.,?,.
Cc1oc(-c2cccc(Cl)c2)nc1CN1CCC(C(=O)N2CCN(c3ccccc3F)CC2)CC1,.,?,.,15.8µM*
COC(=O)C1=C2C=CCCN2C(=O)NC1c1ccccc1 (stereo not drawn),-16.8%[14.2 µM],.,.,.
Cc1c(/C=N/NC(=O)c2cccs2)c2ccccc2n1Cc1ccccc1Cl,2.91µM*,i,4.11µM*,9.4%
C/C=C\c1ccccc1OCc1ccc(C(=O)O)o1,11.4%[46.1 µM],.,.,.
O=C(Cc1cc(=O)oc2cc(O)ccc12)NC(Cc1ccc(Cl)cc1)C(=O)O (stereo not drawn),8.2%[46.1 µM],i,10.9%[46.1 µM],-13.5%
O=C(CCOc1ccccc1)NO,.,-8.6%,.,-4.0%
COc1ccc(Cn2c(-c3ccc(C)cc3)c[n+]3ccccc23)cc1,?,i,6.31µM*,-6.8%
O=c1[nH]c(=S)c2n[nH]nc2[nH]1,.,21.5%,.,-5.8%
O=C(O)CCCCCC[C@@H]1C(=O)NC(=O)N1CC[C@@H](O)C1CCCCC1,4.4%,.,.,.
NC1(N)OC(CN2C(=O)C3=C(CCCC3)C2=O)CS1 (stereo not drawn),-6.2%,.,.,.
CC(=O)Nc1ccc(/C=C/C(=O)c2ccc(-n3nncc3-c3ccccc3)cc2)cc1,.,-3.6%,.,-6.7%
CC(C)c1ccc(NC(=O)Nc2nc(C(N)COCc3ccccc3)cs2)cc1 (stereo not drawn),.,?,.,11.2µM*
CCCCCCCNC(=O)C1(CC2CC(c3cccc(Br)c3)=NO2)CCNCC1 (stereo not drawn),.,?,.,11.2µM*
